The record followed here is PubChem BioAssay.

Results filed as inconclusive are left out. Activity calls are given as the source filed them.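 Rule for the calls, unless noted: active = normalized viability below 100% at a tested concentration; inactive = the rest.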

A short description of assay [1]: viability loss in pontine glioma line – cell-based, SU-DIPG-IV, MIPE4.0, CellTiter-Glo, qHTS, dose response (AID 1347063; cut-off not given, nearly all actives have AC50 up to about 30 µM;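 note: compound exposure lasted 48 hours before the viability readout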). The conditions noted are these: CellTiter-Glo ATP luminescence. Background: In ATP-based viability assays light output follows the ATP content of the culture.
A short description of assay [2]: viability loss in pontine glioma line – cell-based, SU-DIPG-XIII, MIPE5.0, CellTiter-Glo, qHTS, dose response (AID 1347064; cut-off not given, nearly all actives have AC50 up to about 23 µM;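 for AC50: cells exposed to compound for 48 hours before the viability read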). The conditions noted are these: CellTiter-Glo ATP luminescence.
The nature of assay [3]: viability loss in pontine glioma line – cell-based, SU-DIPG-XXV, MIPE5.0, CellTiter-Glo, qHTS, dose response (AID 1347065; cut-off not given, nearly all actives have AC50 up to about 26 µM;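 note: cells exposed to compound for 48 hours before ATP readout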). The conditions noted are these: CellTiter-Glo ATP luminescence.
Assay [4] can be described thus: JHH-DIPG-1 glioma cell viability, MIPE5.0 library, CellTiter-Glo luminescence, qHTS (AID 1347067; cut-off not given, nearly all actives have AC50 up to about 26 µM;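 note: cells exposed to compound for 48 hours before readout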). The conditions noted are these: JHH-DIPG-1 glioma viability, CellTiter-Glo ATP luminescence.
A short description of assay [5]: drug combination growth inhibition, ovarian cancer – cell-based, oncology-focused library, rucaparib conditional, profiling panel (AID 1508598). The conditions noted are these: patient-derived ovarian cancer cells, CellTiter-Glo viability, 144 h, stronger effect = lower value.
A short description of assay [6]: growth inhibition of DIPG cells – cell-based, MIPE5.0 library, qHTS (AID 1347068; cut-off not given, nearly all actives have IC50 up to about 30 µM;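 for IC50: cells exposed to compound for 48 hours before viability readout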). The conditions noted are these: SU-DIPG-XXV viability.
Assay [7] is described as follows: viability loss with induced miR-34 in A549 – imaging, A549 dox-inducible miR-34, nuclei and caspase counts, primary screen (AID 1347080;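 active = compounds whose cell count with miR-34 switched on is under 0.7 times the count with it off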). The conditions noted are these: A549 miR-34 inducible, Hoechst nuclei count, 48 h.
Assay [8] can be described thus: MELAS cybrid and Rieske KO viability enhancers – cell-based, MELAS cybrids, Rieske KO mouse fibroblasts, CellTiter-Glo, primary screen (AID 1508586;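 active = mean z-score across replicates of 1.96 or higher in either the MELAS or the Rieske mutant cell line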;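 note: z relative to plate mean and SD of compound and empty wells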). The conditions noted are these: low glucose.
Assay [9] is described as follows: growth inhibition of DIPG cells – cell-based, MIPE4.0 library, CellTiter-Glo luminescence, qHTS (AID 1347066; cut-off not given, nearly all actives have AC50 up to about 30 µM;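 note: cells exposed to compound for 48 hours before readout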). The conditions noted are these: SU-DIPG-VI viability, CellTiter-Glo ATP luminescence.

As to `COc1cc(N2CCC(C(N)=O)CC2)ccc1Nc1nc(N)c(Cl)c(Nc2ccccc2S(=O)(=O)C(C)C)n1`, in assay [1], the concentration at half-maximal activity (AC50) was 5.9 µM (active).

As for `CNc1nc(-c2ccc3c(N)n[nH]c3c2)cc(N2C[C@@H](C(=O)NC3CCCCC3)CC[C@H]2C)n1`, the AC50 in assay [1] is 20.9 µM (active); in assay [2], 18.6 µM (active); in [3] it was 6.61 µM (active); in assay [4] it was 14.8 µM (active). Further, the viability in [5] (at 0.000305 µM, OCI-C5x cells, with rucaparib 10 µM, 100% = cells with rucaparib alone) was 103% (inactive); in assay [5] (at 0.000305 µM, OCI-C5x cells, without rucaparib), 113% (inactive); in assay [5] (at 0.000305 µM, OCI-P5x cells, with rucaparib 20 µM, 100% = cells with rucaparib alone) it was 103% (inactive); in assay [5] (at 0.000305 µM, OCI-P5x cells, without rucaparib) it was 106% (inactive); in assay [5] (at 0.00122 µM, OCI-C5x cells, with rucaparib 10 µM, 100% = cells with rucaparib alone), 124% (inactive); in [5] (at 0.00122 µM, OCI-C5x cells, without rucaparib), 115% (inactive). The viability in assay [5] (at 0.00122 µM, OCI-P5x cells, with rucaparib 20 µM, 100% = cells with rucaparib alone) was 97.7% (active); in assay [5] (at 0.00122 µM, OCI-P5x cells, without rucaparib), 102% (inactive); in assay [5] (at 0.00488 µM, OCI-C5x cells, with rucaparib 10 µM, 100% = cells with rucaparib alone), 116% (inactive); in assay [5] (at 0.00488 µM, OCI-C5x cells, without rucaparib), 111% (inactive); in assay [5] (at 0.00488 µM, OCI-P5x cells, with rucaparib 20 µM, 100% = cells with rucaparib alone) it was 100% (inactive); in assay [5] (at 0.00488 µM, OCI-P5x cells, without rucaparib), 104% (inactive). Further, the viability in assay [5] (at 0.0195 µM, OCI-C5x cells, with rucaparib 10 µM, 100% = cells with rucaparib alone) was 119% (inactive); in assay [5] (at 0.0195 µM, OCI-C5x cells, without rucaparib), 115% (inactive); in [5] (at 0.0195 µM, OCI-P5x cells, with rucaparib 20 µM, 100% = cells with rucaparib alone), 92.7% (active); in [5] (at 0.0195 µM, OCI-P5x cells, without rucaparib), 96.7% (active); in assay [5] (at 0.0781 µM, OCI-C5x cells, with rucaparib 10 µM, 100% = cells with rucaparib alone), 117% (inactive); in [5] (at 0.0781 µM, OCI-C5x cells, without rucaparib) it was 120% (inactive). Besides, the viability in assay [5] (at 0.0781 µM, OCI-P5x cells, with rucaparib 20 µM, 100% = cells with rucaparib alone) is 102% (inactive); in assay [5] (at 0.0781 µM, OCI-P5x cells, without rucaparib) it was 98.2% (active); in assay [5] (at 0.313 µM, OCI-C5x cells, with rucaparib 10 µM, 100% = cells with rucaparib alone), 107% (inactive); in assay [5] (at 0.313 µM, OCI-C5x cells, without rucaparib) it was 113% (inactive); in assay [5] (at 0.313 µM, OCI-P5x cells, with rucaparib 20 µM, 100% = cells with rucaparib alone), 91% (active); in assay [5] (at 0.313 µM, OCI-P5x cells, without rucaparib), 91.1% (active). The viability was 112% (inactive) in assay [5] (at 1.25 µM, OCI-C5x cells, with rucaparib 10 µM, 100% = cells with rucaparib alone); 122% (inactive) in [5] (at 1.25 µM, OCI-C5x cells, without rucaparib); 90% (active) in [5] (at 1.25 µM, OCI-P5x cells, with rucaparib 20 µM, 100% = cells with rucaparib alone); 93.4% (active) in assay [5] (at 1.25 µM, OCI-P5x cells, without rucaparib); 67.5% (active) in [5] (at 5 µM, OCI-C5x cells, with rucaparib 10 µM, 100% = cells with rucaparib alone); 155% (inactive) in assay [5] (at 5 µM, OCI-C5x cells, without rucaparib). Further, the viability in assay [5] (at 5 µM, OCI-P5x cells, with rucaparib 20 µM, 100% = cells with rucaparib alone) was 22.3% (active); in assay [5] (at 5 µM, OCI-P5x cells, without rucaparib), 84.2% (active).

For `O=c1cc(CN2CCOCC2)occ1OCCCCCSc1ccnc2cc(C(F)(F)F)ccc12`, in assay [1], the compound was classed as inactive. In addition, the results for the AC50 in [2], in assay [3] and in assay [4] were 18.6 µM (active), 23.5 µM (active) and 18.6 µM (active), respectively. Moreover, in assay [6], the IC50 is 20.9 µM (active). For the same compound, the fold change in [7] (stronger effect = lower value, cell number ratio, induced over uninduced) was 0.876 (inactive); in assay [7] (measured here: relative caspase fold change +Dox/-Dox) it was 0.509. Also, the cell count in assay [7] (measured here: total cells with miR-34 induction, stronger effect = lower value) was 6290; in assay [7] (measured here: total cells without miR-34 induction) it was 7180. The z-score in assay [8] (MELAS cybrid survival, CellTiter-Glo 48 h, stronger effect = higher value) is -0.449 (inactive); in [8] (Rieske KO mouse fibroblast survival, CellTiter-Glo 72 h) it was 0.747.

With `CON(C)C(=O)N1N=C(c2cc(F)ccc2F)S[C@]1(CCCN)c1ccccc1`, the compound was called inactive in [1] and in [9].

In the case of `COc1cc(OCc2cccc(-c3ccccc3)c2C)cc(OC)c1CN1CCCC[C@H]1C(=O)O`, the outcome in assay [2] was inactive. Also, the half-maximal activity concentration (AC50) in assay [3] is 20.9 µM (active).

In the case of `NC(=O)c1cccc2[nH]c(-c3ccc([C@H]4CCCN4)cc3F)nc12`, the result in assay [1], in assay [9] and in assay [6] was inactive.

In general, AC50 refers to the concentration giving half of the maximal activity seen. What is called viability is a read-out of living cells in per cent, often relative to untreated cells. As a reminder, the IC50 is the concentration at which inhibition is half-maximal.
